LMP1 NFkB inh – EBV LMP1-driven NF-kappaB luciferase reporter inhibitors, primary screen, cell-based, luminescence, single point. LMP1-induced NF-kappaB luciferase reporter cells. inhibition, % at 12.5 µM. actives 0.69% (n = 350,000). AID 504558, 2011; in the data active means inhibition above about 41%; inconclusive means no clear call, values can overlap the other calls;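 further: 0% = neutral control wells and 100% = reference inhibitor control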
Shn3 3UTR inh – reduction of Shn3 3'UTR firefly luciferase signal, primary screen, Schnurri-3 inhibitor project, cell-based, Clone20 osteoblasts, set 2; Clone20 osteoblast Shn3 3'UTR firefly luciferase, 24 h; inhibition, % at 12.5 µM; actives 0.52% (n = 360,000); AID 588674, 2011;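 active means mean inhibition of at least 75% with every replicate also reaching 75%; inconclusive means mean inhibition at least 75% but some replicate below; inactive means mean inhibition below 75%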;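 further: 0% = median of neutral control wells and 100% = pilot-screen positive control compound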
EWS-Fli inh – EWS/Fli-driven NR0B1 reporter inhibitors, primary screen, A673 cells, NR0B1 luciferase, luminescence, MLPCN library; viability-normalised; inhibition, % at 12.6 µM; actives 0.67% (n = 350,000); AID 651661, 2012;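 active means mean inhibition of at least 50% after viability correction, with every replicate also passing that limit; inconclusive means mean reaches 50% but only one of two replicates passes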;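 further: firefly luciferase signal divided by Alamar Blue viability fluorescence both relative to DMSO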
PAX8 reporter – inhibitors of PAX8-driven TPO luciferase reporter, primary screen, RMG-I cells, single concentration; SteadyGlo, 24 h; inhibition, % at 12.6 µM; actives 1.2% (n = 360,000); AID 652154, 2013;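 active means mean replicate inhibition at least 60% with every replicate also reaching 60%; inconclusive means only one of the two criteria is met; inactive means mean below 60% and not all replicates reaching 60%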;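 further: luciferase light reporting Pax8 driven TPO promoter activity; plate controls were median of neutral control wells for no effect and mitoxantrone controls for full effect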
MITF TRPM1 inh – inhibitors of MITF-dependent TRPM1 promoter reporter, primary screen, cell-based, SK-MEL-5, single point, luciferase; SK-MEL-5 TRPM1 promoter luciferase, 24 h; inhibition, % at 12.5 µM; actives 0.83% (n = 330,000); AID 488899, 2010;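 active means mean inhibition across replicates of 60% or more, whatever share of single replicates reaches that level; inconclusive means some that reach 60%, reason not given; inactive means mean inhibition across replicates below 60%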
LGR2 antag – inhibitors of bursicon-induced LGR2 CRE-luciferase signal, primary screen, cell-based, HEK293, CRE-luciferase reporter, bursicon stimulation. Drosophila bursicon receptor LGR2 (rickets). bursicon-stimulated, 4 h. inhibition, % at 9.99 µM. actives 0.35% (n = 380,000);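 active means drop in luminescence signal, shown as inhibition above about 50% in the replicate tests, limit read from the data, passing the limit was not always enough; inconclusive means probably only some replicates passing the limit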;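 further: agonist challenge used bursicon conditioned medium at about half maximal strength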
* marks the source's active call; other numbers are inactive results; ? = inconclusive; / = not tested or not shown. An excerpt weighted towards active compounds, which were near 2.2% of everything screened.

SMILES | LMP1 NFkB inh | Shn3 3UTR inh | EWS-Fli inh | PAX8 reporter | MITF TRPM1 inh | LGR2 antag
CN(C)CC(CCC(CN(C)C)C(=O)c1ccccc1)C(=O)c1ccccc1 (configuration not stated) | 84* | 98* | / | / | 97* | /
O=C(COC(=O)c1ccccc1)Nc1ncc([N+](=O)[O-])s1 | -5 | -25 | -22 | 3 | -28 | -28
CC(C)c1nc(SCC(=O)Nc2cccc(C(F)(F)F)c2)c2c(=O)n(C)c(=O)n(C)c2n1 | 16 | 86* | 11 | 11 | / | -3
CCN(CC)c1ccc2c(Cl)c(Br)c(=O)oc2c1 | -4 | 98* | / | / | 54 | /
COc1ccc2cc3c(N)nn(C(=O)c4cccc([N+](=O)[O-])c4)c3nc2c1 | 46* | -21 | / | -5 | 7 | 3
C[n+]1c2n(c3ccccc31)N=C(c1cc(C(C)(C)C)c(O)c(C(C)(C)C)c1)CS2 | 45* | 90* | 47 | 92* | 0 | 86*
O=C(C[C@@H]1C[C@@H]2c3cc(NS(=O)(=O)c4ccccc4)ccc3O[C@@H]2[C@H](CO)O1)NC1CCCC1 | / | / | -6 | / | / | 7
C[C@H]1CCCCO[C@@H](CN(C)C(=O)C2CCCCC2)[C@@H](C)CN([C@@H](C)CO)C(=O)c2cc(NC(=O)Nc3ccccc3)ccc2O1 | / | / | 10 | 28 | / | 10
CC(C)(C)/C(O)=C(/C#N)c1nc2ccccc2[nH]1 | -1 | 15 | / | / | 9 | /
CC(C)Oc1ccc(S(=O)(=O)N2CCOCC2)cc1NC(=O)CC1CC2CCC1C2 (configuration not stated) | -16 | -5 | 15 | 9 | / | 2
Cc1ccc(C(=O)c2cc([N+](=O)[O-])ccc2N2CCCCC2)cc1 | -6 | 6 | / | 88* | 30 | -32
CCC1CCCCN1S(=O)(=O)c1ccc(C(=O)Nc2nnc(-c3ccccc3Cl)o2)cc1 (configuration not stated) | 23 | 58 | / | / | 32 | /
C[C@H](CO)N1C[C@H](C)[C@H](CN(C)S(=O)(=O)c2ccccc2)Oc2ccc(NC(=O)Nc3ccc(C(F)(F)F)cc3)cc2CC1=O | / | / | 61* | 16 | / | 10
O=C(Nc1nc2ccccc2[nH]1)c1ccccc1OC(F)F | 8 | -36 | / | -6 | 1 | 33
C[C@@H]1CN([C@@H](C)CO)C(=O)Cc2cc(NC(=O)CCC(F)(F)F)ccc2O[C@H]1CN(C)S(=O)(=O)c1ccc(F)cc1 | / | / | -2 | 1 | / | -28
O=C(N[C@H]1C=C[C@@H](CC(=O)N2CCOCC2)O[C@H]1CO)c1cccc(F)c1 | / | / | -3 | -3 | / | -4
Cc1ccc(CNC(=O)c2cc(-c3ccccc3C)nn2CC2CC(c3cccnc3)=NO2)cc1 (configuration not stated) | -8 | 92* | 3 | 8 | -15 | -1
C[C@H]1CCCCO[C@@H](CN(C)C(=O)Nc2ccccc2)[C@@H](C)CN([C@@H](C)CO)C(=O)c2cc(NC(=O)Nc3ccc(C(F)(F)F)cc3)ccc2O1 | / | / | -12 | 17 | / | 13
COc1ccc([Si](C)(C)[C@@H]2[C@@H](CCO)O[C@]3(C(=O)N(Cc4ccc(NC(C)=O)cc4)c4ccccc43)[C@H]2C)cc1 | / | / | 7 | 107* | / | /
C[C@H](CO)N1C[C@H](C)[C@@H](CN(C)Cc2ccncc2)OCCCC[C@H](C)Oc2ccc(NC(=O)Nc3ccc(C(F)(F)F)cc3)cc2C1=O | / | / | 0 | 15 | / | -9
C[C@@H]1CCCCO[C@H](CN(C)C)[C@@H](C)CN([C@H](C)CO)C(=O)c2cc(NS(=O)(=O)c3cn(C)cn3)ccc2O1 | / | / | / | -11 | / | 16
CCOC(=O)c1c2c(n(-c3ccc(OC)cc3)c1C)C(=O)C(=O)c1ccccc1-2 | 87* | 97* | / | / | 94* | /
O=C(c1cc(COc2ccc3c(c2)CCCC3)on1)N1CCCC1 | 73* | -40 | -115 | -242 | -113 | -42
COc1ccccc1NC(=O)CSCc1ccc([N+](=O)[O-])cc1 | -5 | 19 | / | 6 | 9 | 15
CNC[C@@H](Cc1ccccc1)NC[C@@H](CC1CCCCC1)NCCCc1ccccc1 | -41 | -2 | 44 | 74* | 98* | 102*
SMILES | LMP1 NFkB inh | Shn3 3UTR inh | EWS-Fli inh | PAX8 reporter | MITF TRPM1 inh | LGR2 antag
COc1cccc(-c2c(-c3cc(OC)cc(OC)c3)n(C)c3ccc(-c4cnc(N5CCOCC5)nc4)cc23)c1 | -64 | 2 | 17 | 84* | -7 | /
N[C@H]1C(O)O[C@H](CO)[C@@H](O)[C@@H]1O (some centres not stated) | -12 | -3 | -7 | -14 | -1 | -8
CO[C@H]1CN(C)C(=O)c2ccc(NC(C)=O)cc2OC[C@@H](C)N(Cc2ccncc2)C[C@@H]1C | / | / | 0 | / | / | 17
C[C@H]1CCCCO[C@@H](CN(C)C(=O)Nc2ccc(F)cc2)[C@@H](C)CN([C@@H](C)CO)C(=O)c2cc(NC(=O)C3CCCCC3)ccc2O1 | / | / | 19 | 12 | / | 66*
C[C@H]1CCCCO[C@@H](CN(C)Cc2ccncc2)[C@@H](C)CN([C@@H](C)CO)C(=O)c2cc(NC(=O)Nc3ccc(C(F)(F)F)cc3)ccc2O1 | / | / | 8 | 81* | / | 6
COc1ccc(C(=O)Nc2ccc3[nH]c(-c4cccc(OC)c4)cc(=O)c3c2)cc1 | 8 | -2 | 57* | 39 | 13 | -1
Cc1cc(C(=O)N/N=C/c2ccc([N+](=O)[O-])o2)c(C)o1 | -11 | 6 | 13 | -4 | 83* | 1
O=[N+]([O-])c1ccc(/C=N/n2c(CO)nc3ccccc32)s1 | -25 | -14 | / | 14 | 72* | 5
CCN(CC)C(=O)CSc1n[nH]c(=O)n1CCc1ccccc1 | -6 | 1 | -3 | 12 | 2 | -23
CCCC(=O)N1CCCC(c2cc(C(=O)Nc3ccccc3)no2)C1 (configuration not stated) | / | 32 | 14 | 48 | / | 82*
O=C1CN(S(=O)(=O)c2ccccc2)C[C@H]2[C@H](c3ccc(C#CCc4ccccc4)cc3)[C@H](CO)N12 | / | / | 0 | / | / | 8
COc1cc(-c2cc(OC)c3c(C)oc(C)c3c(=O)c2)ccc1O | 3 | 12 | 18 | / | 2 | 2
CC(C)Cn1c(N)c(C(=O)CSc2ccc3c(c2)OCCO3)c(=O)n(C)c1=O | 39 | 86* | / | / | 40 | /
COC(=O)c1ccccc1NC1=C/C(=N\S(=O)(=O)c2ccc(C(=O)O)cc2)c2ccccc2C1=O | -14 | 80 | / | / | 90* | /
CCC(CC)C(=O)OCC(=O)C1(O)CCC2C3CCC4=CC(=O)CCC4(C)C3C(O)CC21C (configuration not stated) | -3 | -4 | -4 | 11 | -3 | 13
